Screens deposited in PubChem by National Center for Advancing Translational Sciences (NCATS).
ALDH1A1 inh: ALDH1A1 (human) enzyme inhibition; Purified ALDH1A1, NADH fluorescence, propionaldehyde substrate; P00352; Potency, µM (top dose mostly 75.3 µM), for the others: at the top dose activity, negative = inhibition, actives largely listed as inhibitors; 7.3% of 220,000 active; AID 1030;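 note: potency is the fitted concentration of half-maximal effect; plate controls were no enzyme wells and a reference inhibitor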
HPGD block: inhibitors of human 15-hydroxyprostaglandin dehydrogenase (HPGD); P15428; purified HPGD, NADH fluorescence kinetic, PGE2 substrate; Potency, µM, inactives show at the top dose activity change, negative = inhibition, most hits filed as inhibitors; 4.3% of 150,000 active; AID 894; note: potency is the fitted concentration of half-maximal effect
Target sequence (P15428 whole entry, looked up): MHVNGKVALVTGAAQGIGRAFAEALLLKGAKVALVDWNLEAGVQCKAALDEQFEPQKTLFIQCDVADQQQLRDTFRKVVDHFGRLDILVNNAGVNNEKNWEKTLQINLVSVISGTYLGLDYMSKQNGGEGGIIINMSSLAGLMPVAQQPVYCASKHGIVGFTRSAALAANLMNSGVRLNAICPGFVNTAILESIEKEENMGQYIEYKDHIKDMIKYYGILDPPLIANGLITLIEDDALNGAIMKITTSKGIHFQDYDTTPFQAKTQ
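20 nM HPGD preincubated 15 min at room temperature with compound in 50 mM Tris-HCl pH 8, 0.01% Tween 20. Started with 1 mM NAD+ and 30 uM prostaglandin E2; NADH fluorescence (360/450 nm) read 5 times over 30-s intervals, last minus first.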
PNC inhibitor: perinucleolar compartment assembly inhibition. PC3M PTB-GFP, PNC prevalence imaging, 16 h; hits give low values. activity change (PNC), negative = inhibition, % at 10 µM. 3.1% of 140,000 active;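 active = readout at or below -70, meaning at least 70% loss of cells showing the perinucleolar compartment, a nuclear body marking cancer cells; inconclusive = readout between -30 and a set limit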;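 note: plate controls were DMSO wells for no effect and camptothecin positive control wells for full effect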
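Read-out is percentage of cells bearing a perinucleolar compartment, from automated 20x imaging of fixed, Hoechst-stained PC3M PTB-GFP cells. Cells were seeded 4 h, then exposed 16 h to compound (23 nl of library stock) in duplicate plates.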
An asterisk follows results filed as active; u = inconclusive; x = no result shown. An excerpt weighted towards active compounds, which were near 11% of everything screened. Unless noted, calls come from the whole dose curve; as a rule, active = well fitted inhibition curve with a large enough effect (not every such curve was filed as active); inconclusive = small, poorly fitted or top-dose-only effect, or another doubt; inactive = no such curve, though single readings can be large or run the other way. Unless noted, % is set by controls: 0 for no effect and ±100 for the full control effect.

SMILES	ALDH1A1 inh	HPGD block	PNC inhibitor
CC(NC(=O)CSCc1ccc(Br)cc1)c1ccccc1 (configuration not stated)	-4.0%	x	x
COc1ccc(-c2cc(=O)c3ccccc3s2)cc1	u	7.94µM*	13.1
CCOC(=O)C1(CCOc2ccccc2)CCN(Cc2ccc(-n3cccn3)cc2)CC1	-11.4%	x	x
O=C(CCN1CCC(c2ccc(Cl)s2)=N1)c1ccc(Cl)s1	3.16µM*	x	x
CN(C)N=Nc1nc2c(c(=O)n(C)c(=O)n2C)n1CC1CO1 (configuration not stated)	-6.1%	x	x
O=C1c2c(O)ccc([N+](=O)[O-])c2C(=O)c2c([N+](=O)[O-])ccc(O)c21	2.7%	u	x
Cc1ccc(C(=O)N2CCN(c3ccc(NC(=O)CSc4ccc(Cl)cc4)cc3)CC2)cc1	u	-7.2%	-113.4*
CCc1ccc(NC(=O)CSCc2ccc(C(=O)O)cc2)cc1	-13.3%	x	x
CC(=O)N/C(=C/c1ccc2c(c1)OCO2)C(=O)NCCO	1.6%	-8.3%	-12.8
C=CCCC	7.9%	-2.5%	x
Cc1nn(-c2ccccc2)c(C)c1C(=O)NNC(=O)C(F)(F)F	-1.8%	x	x
Cc1nn(Cc2ccccc2Cl)c(C)c1NC(=O)CCCn1nc(C)c([N+](=O)[O-])c1C	15.8µM*	-8.8%	67.3
COC(=O)C(N)CS (configuration not stated)	u	25.1µM*	x
O=C1c2cccc(OCC(=O)N3CCCc4ccccc43)c2CCN1Cc1ccccc1	4.2%	-16.7%	-24.0
COC(=O)CSc1nnnn1-c1cccc2ccccc12	u	-26.3%	-9.9
COc1ccc(CCNC(=O)CSc2ccc(Br)cc2)cc1OC	3.3%	x	x
CCOC(=O)c1cnc(SCC(=O)Nc2sc(C)c(C)c2C#N)nc1N	31.6µM*	-6.4%	26.3
CCc1ccc(C(=O)COC(=O)c2n[nH]c3ccccc23)cc1	5.2%	x	x
COC(=O)[C@@]1(Cc2ccc(F)cc2)[C@H]2c3cc(C(=O)N4CCCC4)n(CCc4c[nH]c5cc(F)ccc45)c3C[C@H]2CN1C(=O)c1ccccc1	-15.1%	-15.3%	x
CCCCCn1c(SCC#N)nc2cc(C(=O)NCC3CCCO3)ccc2c1=O (configuration not stated)	1.6%	2.51µM*	u
COCCN(C(=S)Nc1c(C)cccc1C)C(C)c1cccs1 (configuration not stated)	3.0%	x	x
Nc1ccc2c(c1)nc(Cc1ccccc1)n2CCO	1.1%	x	x
CC(Nc1oc(-c2ccccc2)nc1-c1ccc(C(F)(F)F)cc1)c1ccccc1 (configuration not stated)	5.7%	-9.9%	x
CCOC(=O)c1c(NC(=O)c2ccc(Br)o2)sc(C)c1CC	u	u	-9.3
Oc1ccc(CNc2ccc(F)cc2)c2cccnc12	8.91µM*	-18.2%	8.9
SMILES	ALDH1A1 inh	HPGD block	PNC inhibitor
O=C(Nc1nc2ccccc2s1)c1ccc(Cl)s1	-11.7%	-10.2%	28.9
COc1ccc(-n2c(Cn3nnc4ccccc43)n[nH]c2=S)cc1	5.8%	-13.2%	u
S=c1[nH]nc(COc2ccc(Cl)cc2)n1Cc1ccccc1	5.4%	x	x
CC(C)(CO)Cc1cc(C(C)(C)C)c(O)c(C(C)(C)C)c1	u	-28.1%	x
CCc1nc2ccccc2c(C(=O)OCc2nnc(-c3ccccc3)o2)c1C	u	20µM*	4.8
CCc1nc2ccccc2c(C(=O)OCC(=O)NC(=O)c2cccn2C)c1C	-14.7%	x	x
COc1ccc(CC(=O)NNS(=O)(=O)c2ccccc2)cc1OC	1.4%	x	x
Cc1c(C(=O)NCc2ccc3c(c2)OCO3)oc2ccc(S(=O)(=O)N3CCCCCC3)cc12	u	-26.2%	u
O=C(CSc1nc2ccccc2c(=O)n1-c1ccccc1)NCc1ccc2c(c1)OCO2	u	-12.8%	21.7
CC(=O)NCCCNc1ccc([N+](=O)[O-])cc1	u	-15.5%	12.5
CCCCCc1cc(O)c2c(C)cc(=O)oc2c1	1.78µM*	-20.3%	2.8
Cc1ccn2cc(CSc3ccccc3)nc2c1	4.8%	-11.5%	-111.7*
CCCC(=O)Nc1cc(OC)c(C(=O)OC)cc1Cl	-5.7%	x	x
Cc1nn(-c2ccccc2)c(C)c1C(=O)NCc1cccs1	4.1%	u	12.3
CCCCCOc1ccc(Br)cc1/C(C)=N/NC1=NCCN1	9.1%	-2.5%	-88.5*
CCO[C@H]1OC(C(=O)N2CCCCCCC2)=C[C@@H](c2coc3ccccc3c2=O)[C@@H]1CCCO	8.3%	x	x
CCOc1ccc(C(=O)C2CCN(CC(=O)Nc3ccccc3N3CCOCC3)CC2)cc1	25.1µM*	-24.9%	26.0
CC(Oc1ccccc1)C(=O)N1CCN=C1SCc1ccccc1 (configuration not stated)	-9.8%	x	x
COc1cc(NC(=O)COC(=O)CNC(=O)c2ccc(C)cc2)c(C)cc1[N+](=O)[O-]	-8.4%	-18.0%	20.3
Cn1c(=O)c(-c2ccc(Cl)cc2)nc2cnc(Oc3ccccc3)nc21	u	-8.0%	x
COCCSc1nnc(NC(=O)Cc2ccccc2OC)s1	22.4µM*	-15.6%	27.4
Cn1c(C(=O)OCC(=O)NCC2CCCO2)cc2sccc21 (configuration not stated)	-23.0%	15.8µM*	u
CC(=O)c1cc(F)ccc1OCC(=O)N1CCN(c2ccc(F)cc2)CC1	25.1µM*	x	x
CCOC(=O)COc1cc(N)c(Cl)cc1Cl	-4.7%	x	x
CC(C)Oc1cccc(C(=O)Nc2ccccc2N2CCOCC2)c1	u	-13.1%	5.3
SMILES	ALDH1A1 inh	HPGD block	PNC inhibitor
COCCNC(=O)/C(C#N)=C/c1ccc(OCC(=O)NC2CCCCC2)cc1	1.5%	x	x
COc1ccc(S(=O)(=O)N2CCC(C(=O)N3CCCCCC3)CC2)cc1	u	15.8µM*	12.4
CN(CC(=O)O)S(=O)(=O)c1ccc2c(c1)NC(=O)CC(=O)N2	2.6%	x	x
COC(=O)c1ccc(CSC(=N)N)o1	2.7%	x	x
O=C(Nc1nc(-c2ccccn2)cs1)c1ccccc1-n1cnnn1	10µM*	x	x
CC(=O)c1cc(C#N)c(Oc2cc(C)cc(C)c2)nc1C	5.7%	-7.4%	-114.3*
